Compound activity as filed in PubChem BioAssay.
Pf Dd2 growth: qHTS Primary assay for Inhibitors of Plasmodium falciparum Dd2 growth in vitro | P. falciparum Dd2 growth, SYBR Green, 72 h | Potency, µM (top dose mostly 28.9 µM), most hits filed as inhibitors | 4.3% of 120,000 active; active = well fitted inhibition curve with a large enough effect; also: nearly all actives have a fitted effect of over 65% in size
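Infected erythrocytes (Dd2, 0.3% parasitemia, 2.5% hematocrit final) are added to compound in RPMI-1640/Albumax II medium, grown 72 h at 37C in low oxygen, then lysed with saponin/Triton-X containing SYBR Green and read by fluorescence.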
Numbers stand for hits; i = inactive; [ ] = remark or other dose. Only a selection was taken, and hits are over-represented in it overall.

SMILES	Pf Dd2 growth
CCOc1cc(-c2nnc(SCC(=O)NCc3ccccc3)nc2-c2ccc(OC)c(OCC)c2)ccc1OC	8.9µM
Cc1cccc(C(=O)N2CCc3cc(CNC(=O)CSc4ccccc4)ccc32)c1	i
CCCCN(CC)CCCNC(=O)c1cn(C)c(=O)c2c1c1ccccc1n2C	i
CCn1cc(-c2ccc(F)cc2)cc1C(=O)NCCOC	i
CCOC(=O)c1ccccc1NC(=O)Cn1nc2n(c1=O)CCCCC2	i
Cc1noc(C)c1-c1cc(-c2cccc(O)c2)cn2cncc12	11.2µM
COc1nccnc1NC1CCN(C(=O)Cc2ccsc2)CC1	i[5.79 µM]
CC(=O)NCCCC(=O)N1Cc2ccccc2OC2(CCN(C(=O)N(C)C)CC2)C1	i
O=C(NCc1nncn1C1CCCCC1)C1CNCCO1 (stereo not drawn)	i
Cc1ccc(C(=O)N2CCN(C(=O)N3CC4CC(C3)[C@H]3CCCC(=O)N3C4)CC2)s1 (stereo partly drawn)	i
CCN(CC)c1cc(C)c2cc(NC(=O)c3cccc(OC)c3OC)ccc2n1	i
COc1ccc(C)cc1NC(=O)c1oc2ccc(S(=O)(=O)N3CCOCC3)cc2c1C	i
O=C(c1ccc2cc[nH]c2c1)N1CCC2(CC1)CC(Cc1cccc(F)c1)CCO2 (stereo not drawn)	i
O=C(NC1CCOCC1)c1ccc2c(c1)OCCN(c1ccccc1)C2	i
CC(C)NC(=O)C[C@@H]1C[C@H]2O[C@H](CNCc3cnccc3C(F)(F)F)[C@@H](O)[C@H]2O1	i
O=[S+]([O-])(NCC1CN(Cc2ccc3[nH]ccc3c2)CC12CN(c1ccccc1)C2)c1ccccc1 (stereo not drawn)	i
O=C(NCc1ccc(Cl)cc1)C1CCCN(c2cnn(Cc3ccccc3)c(=O)c2)C1 (stereo not drawn)	11µM
CCOc1ccccc1C1NC(=O)N(CC(=O)Nc2cccc(C(F)(F)F)c2)C2=C1C(=O)OC2 (stereo not drawn)	i
COc1ccccc1-n1cc(C(=O)N2CC(C)(C)C(C)(O)C2)cn1 (stereo not drawn)	i
COc1ccc(NC(=O)O[C@@H]2CO[C@H]3[C@@H]2OC[C@@H]3NS(=O)(=O)c2ccccc2C#N)cc1	i
Cc1ccc(NC(=O)Cn2c(=O)n(Cc3nc(-c4ccccc4)no3)c(=O)c3cc4c(cc32)OCO4)c(C)c1	i
Cc1cc2c(c(=O)n(-c3ccccc3)c(=O)n2CC(=O)Nc2ccccc2F)n1C	i
O=C(NCCC1CCN(C(=O)Nc2ccccc2F)CC1)c1ccco1	i
COCc1nncn1C1CCN(C(=O)c2cc(C)cc(C)c2)CC1	i
COc1cccc(N2CC(C(=O)N3CCCC3)NC2=O)c1 (stereo not drawn)	i
SMILES	Pf Dd2 growth
CCCCc1cc(C[C@H]2CNCC[C@H]2CC(=O)N(C)Cc2ccccc2)no1	6.31µM
COCCO[C@H]1C(=O)N(C2CCN(C(=O)c3cc4ccccc4[nH]3)CC2)[C@H]1c1ccncc1	i
Cc1cc2cc(C(=O)N3CCN(c4ncccc4C#N)CC3)ccc2o1	i
Cc1ccc(CNC(=O)N2CCCC(Cc3nncn3-c3ccccc3)C2)cc1 (stereo not drawn)	i
O=C(NCc1ccco1)C1CCc2nc(N3CCN(C(=O)C4CCC4)CC3)sc2C1 (stereo not drawn)	i
CCN(CC)C(=O)CCC1CCN(C(=O)c2ccccc2F)CC1	i
CC(=O)N1Cc2ccccc2OC2(CCN(C(=O)c3cccc4[nH]ccc34)CC2)C1	i
COCCOc1cc(C)c2c(c1C)C[C@H](C(C)C(=O)N1CCSCC1)CC2 (stereo partly drawn)	10µM
COc1cccc(CCC(=O)N2CCCC(Nc3ccc(F)cc3)C2)c1 (stereo not drawn)	i
Cc1ccc(Cc2c(C)nc3c(-c4ccccc4)c(C)[nH]n3c2=O)cc1	i
COc1cccc(N2C(=O)NC(=NC3CCCCC3)C23CCN(Cc2ccccc2)C3)c1 (stereo not drawn)	i
COc1cccc(OCc2nc(C(=O)N(C)Cc3cnc4ccccn34)co2)c1	i
COc1ccc2nc3n(c2c1)[C@@H](CNCc1ccc(C#N)cc1)COC3	i
O=C(c1ccc2ccccc2n1)N1CCC(N2CC3CC(C2)[C@H]2CCCC(=O)N2C3)CC1 (stereo partly drawn)	i
Cc1ccc(CSC2=Nc3ccccc3C3=NC(CCC(=O)NCc4cccs4)C(=O)N23)cc1 (stereo not drawn)	i
COCCNC(=O)c1cc(Br)cn2ccnc12	i
CC(C)NC(=O)[C@@H]1C[C@H](N)CN1C(=O)c1ccc(-n2cnnn2)cc1	i
CCOc1ccc(C(=O)Nc2ccc(S(=O)(=O)N(Cc3ccccc3)c3ccccc3)cc2)cc1	10µM
CCC(Cc1ccccc1)NC(=O)Cn1ncc2c3ccccc3n(Cc3ccc(F)cc3)c2c1=O (stereo not drawn)	i
C=CCNC(=O)N[C@H]1CCN(C(=O)CSC)[C@@H]1C(=O)N[C@H](Cc1ccccc1)C(N)=O	i
O=C1c2ccccc2CN1C1CCN(Cc2cccnc2)CC1	i
COCCC(=O)N1CCN(C(=O)N2CC3CC(C2)[C@H]2CCCC(=O)N2C3)CC1 (stereo partly drawn)	i
CS(=O)(=O)N1C[C@H]2CCN(Cc3c(F)cccc3F)C[C@H]21	i
CNC(=O)[C@@H](c1ccc(Cl)cc1)N1CCC[C@H]1C(=O)N1CCC1	i
COC(=O)CNC(=O)N1CCCCC1c1nc(CCOc2ccc(F)cc2)no1 (stereo not drawn)	i
SMILES	Pf Dd2 growth
COc1ccc(CCC(=O)NCCc2csc(-c3cccc(C)c3)n2)cc1	i
COc1ccccc1CNC(=O)c1ccc(Cn2ccn3nc4c(c3c2=O)CCCC4)cc1	i
CNC(=O)CCc1ccnc(N2CCCC2)c1	i
Cc1ccccc1-c1nccn2c(C3CN(C(=O)c4cc5ccccc5[nH]4)C3)ncc12	11.2µM
COc1ccccc1C(=O)NCc1ccc2c(c1)CCN2C(=O)c1cccc(C)c1	i
CCOC(=O)c1cc(S(=O)(=O)NCc2ccc(F)cc2)[nH]n1	i
COc1ccc(CNC(=O)N2CCC(c3noc(-c4ccccc4)n3)C2)cc1 (stereo not drawn)	i[5.79 µM]
O=C(c1ccoc1)N1CCC2(CC1)CC(N(Cc1ccc(F)cc1)C1CC1)CCO2 (stereo not drawn)	13µM
CCN(CC)CCCNC(=O)c1nn(-c2ccc(OC)c(Cl)c2)c(=O)c2c1c1ccccc1n2C	1µM
Cc1cc(N2C[C@H](NC(=O)CN3CC(=O)NC3=O)[C@@H](C3CC3)C2)ncn1	i
Cc1nn2c(c1-c1ccccc1C(N)=O)N(C(=O)Cc1cccc(F)c1)CCC2	i
O=C1c2c(nc(COc3ccc(F)cc3)n2Cc2ccccc2)NCCN1CCOc1ccccc1	5.62µM
CCc1cccc2c(C(CC(=O)NCCc3ccc(OC)c(OC)c3)c3cccc(OC)c3)c[nH]c12 (stereo not drawn)	i
CC(Sc1nc(=O)cc(N)n1CCc1ccccc1)C(=O)Nc1ccccc1C#N (stereo not drawn)	11µM
COc1ncccc1-c1cnc2[nH]cc(CC(=O)Nc3ccccc3)c2c1	i
CNC(=O)N1CCOc2ccc(CCC(=O)NCC3CC3)cc2C1	i
COc1ccccc1C(=O)N1CCCn2nc(C)c(-c3ccccc3-c3ccccc3)c21	i
CN(C)C[C@H]1O[C@@H]2C[C@@H](CC(=O)NCc3cnn(C)c3)O[C@@H]2[C@@H]1O	i
O=C(Cc1ccc2c(c1)OCO2)N[C@@H]1CCOC[C@H]1Oc1ccccn1	i
Cc1ccc(C(=O)N2CCc3nc(-c4ccccc4)nc(-c4ccc(Cl)cc4)c3C2)cc1	10µM
CN1Cc2ccc(NCc3ccccc3)nc2C(C)(C(=O)NC2CCC2)C1 (stereo not drawn)	4µM
Cc1cc(C)c(Cn2c3ccccc3c3cnn(CC(=O)N4CCCCCC4)c(=O)c32)c(C)c1	7.1µM
Cc1noc(-c2ccc3c(c2)OCO3)c1C(=O)N1CCC(Cc2ccccc2)CC1	i
COc1ccc(CNC(=O)N2CC(N(C3CCOCC3)S(C)(=O)=O)C2)cc1	i
